# Assay results from the supplement of paper PMC10037445.
# Whole data set: some 2,900 compounds, median “NF-kB SEAP reporter activity, fold change vs agonist alone” near 0.99, cut for the highest 2% near 2.6. The list comes from a sample in which the highest values are over-represented; it also holds similar structures and randomly drawn compounds.
# What was measured:
# RAW-Dual [1] = test: NF-kB SEAP reporter activity, fold change vs agonist alone; cytotoxicity flag (confluency mask): not cytotoxic; higher = enhanced NF-kB activity
# Summary of the method: (§1)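 Reporter activity is given as fold change relative to agonist-alone wells. To measure it, 50 nL of library stock was pin-tooled onto RAW-Dual macrophages (50,000 cells/well, DMEM, 384-well plates), a PRR agonist followed 1 h later, and cells stayed at 37 °C, 5% CO2. Twenty hours on, supernatant was assayed for IRF (QuantiLuc luminescence) and NF-κB (QuantiBlue, 620 nm absorbance), and wells under 70% of agonist-control IncuCyte confluency in both mask sets were marked cytotoxic.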
# RAW-Dual [2] = test: NF-kB SEAP reporter activity, fold change vs agonist alone; higher = enhanced NF-kB activity; details: library stock concentration (final ~1000-fold dilution): 10 mM
# Summary of the method: as §1
# RAW-Dual [3] = test: NF-kB SEAP reporter activity, fold change vs agonist alone; cytotoxicity flag (confluency mask): cytotoxic (confluency <70% of control); higher = enhanced NF-kB activity
# Summary of the method: as §1
# [4] = agonist: ODN 1826 (TLR9) 0.5 ug/mL
# [5] = agonist: Pam2CSK4 (TLR2/6) 0.1 ug/mL
# [6] = agonist: Pam3CSK4 (TLR2/1) 0.1 ug/mL
# [7] = cytotoxicity flag (confluency mask): not cytotoxic, agonist: Imiquimod (TLR7) […]
# [8] = cytotoxicity flag (confluency mask): not cytotoxic, agonist: MPLA (TLR4) […]
# [9] = cytotoxicity flag (confluency mask): cytotoxic (confluency <70% of control), agonist: Imiquimod (TLR7) […]
# [10] = cytotoxicity flag (confluency mask): cytotoxic (confluency <70% of control), agonist: MPLA (TLR4) […]
structure (smiles),measurement,setting,value
COc1cc(-c2cc(-c3ccc(N4CCNCC4)cc3)cnc2C)cc(OC)c1OC (library stock concentration (final ~1000-fold dilution): 10 mM),NF-kB SEAP reporter activity,RAW-Dual [1]; agonist: LPS (TLR4) 0.1 ug/mL,3.37
same,NF-kB SEAP reporter activity,RAW-Dual [1]; [4],0.202
same,NF-kB SEAP reporter activity,RAW-Dual [1]; [5],1.29
same,NF-kB SEAP reporter activity,RAW-Dual [1]; [6],1.57
COc1cc(-c2cc(-c3cccc(O)c3)cnc2N)cc(OC)c1OC,NF-kB SEAP reporter activity,RAW-Dual [2]; [7],1.24
same,NF-kB SEAP reporter activity,RAW-Dual [2]; [8],1.77
COc1cc(-c2cc(-c3ccc(N4CCNCC4)cc3)cnc2C)cc(OC)c1OC,NF-kB SEAP reporter activity,RAW-Dual [2]; [7],1.28
same,NF-kB SEAP reporter activity,RAW-Dual [2]; [8],1.94
c1cc(-c2cnn3cc(-c4ccc(N5CCNCC5)cc4)cnc23)c2cccnc2c1 (library stock concentration (final ~1000-fold dilution): 10 mM),NF-kB SEAP reporter activity,RAW-Dual [3]; agonist: LPS (TLR4) 0.1 ug/mL,0.202
same,NF-kB SEAP reporter activity,RAW-Dual [3]; [4],0.193
same,NF-kB SEAP reporter activity,RAW-Dual [3]; [5],0.0775
same,NF-kB SEAP reporter activity,RAW-Dual [3]; [6],0.149
COc1cc(-c2cc(-c3cccc(O)c3)cnc2N)cc(OC)c1OC (library stock concentration (final ~1000-fold dilution): 10 mM),NF-kB SEAP reporter activity,RAW-Dual [1]; agonist: LPS (TLR4) 0.1 ug/mL,1.87
same,NF-kB SEAP reporter activity,RAW-Dual [1]; [4],1.54
same,NF-kB SEAP reporter activity,RAW-Dual [1]; [5],1.09
same,NF-kB SEAP reporter activity,RAW-Dual [1]; [6],1.39
c1cc(-c2cnn3cc(-c4ccc(N5CCNCC5)cc4)cnc23)c2cccnc2c1,NF-kB SEAP reporter activity,RAW-Dual [2]; [9],0.258
same,NF-kB SEAP reporter activity,RAW-Dual [2]; [10],0.269
C[C@@H]1O[C@@H](O[C@H]2[C@H](OC(=O)[C@]34CCC(C)(C)C[C@H]3C3=CC[C@@H]5[C@@]6(C)C[C@H](O)[C@H](O[C@@H]7O[C@H](CO)[C@@H](O)[C@H](O)[C@H]7O)[C@@](C)(CO)[C@@H]6CC[C@@]5(C)[C@]3(C)CC4)O[C@H](CO)[C@@H](O)[C@@H]2O)[C@H](O)[C@H](O)[C@H]1O[C@@H]1OC[C@@H](O)[C@H](O)[C@H]1O,NF-kB SEAP reporter activity,RAW-Dual [2]; [7],0.83
same,NF-kB SEAP reporter activity,RAW-Dual [2]; [8],1.01
C[C@@H]1O[C@@H](O[C@H]2[C@H](OC(=O)[C@]34CCC(C)(C)C[C@H]3C3=CC[C@@H]5[C@@]6(C)C[C@H](O)[C@H](O[C@@H]7O[C@H](CO)[C@@H](O)[C@H](O)[C@H]7O)[C@@](C)(CO)[C@@H]6CC[C@@]5(C)[C@]3(C)CC4)O[C@H](CO)[C@@H](O)[C@@H]2O)[C@H](O)[C@H](O)[C@H]1O[C@@H]1OC[C@@H](O)[C@H](O)[C@H]1O (library stock concentration (final ~1000-fold dilution): 10 mM),NF-kB SEAP reporter activity,RAW-Dual [1]; agonist: LPS (TLR4) 0.1 ug/mL,1.11
same,NF-kB SEAP reporter activity,RAW-Dual [1]; [4],0.984
same,NF-kB SEAP reporter activity,RAW-Dual [1]; [5],1.04
same,NF-kB SEAP reporter activity,RAW-Dual [1]; [6],1.19
CN(C)C(CCOc1cccc2ccccc12)c1ccccc1.Cl (stereo not drawn),NF-kB SEAP reporter activity,RAW-Dual [2]; [9],1.61
same,NF-kB SEAP reporter activity,RAW-Dual [2]; [10],0.958
CN(C)C(CCOc1cccc2ccccc12)c1ccccc1.Cl (stereo not drawn) (library stock concentration (final ~1000-fold dilution): 10 mM),NF-kB SEAP reporter activity,RAW-Dual [3]; agonist: LPS (TLR4) 0.1 ug/mL,1.05
same,NF-kB SEAP reporter activity,RAW-Dual [3]; [4],0.655
same,NF-kB SEAP reporter activity,RAW-Dual [3]; [5],0.546
same,NF-kB SEAP reporter activity,RAW-Dual [3]; [6],0.65
CCCSc1nc(NC2CC2c2ccc(F)c(F)c2)c2nnn(C3CC(OCCO)C(O)C3O)c2n1 (stereo not drawn),NF-kB SEAP reporter activity,RAW-Dual [2]; [9],1.05
same,NF-kB SEAP reporter activity,RAW-Dual [2]; [10],0.94
CCCSc1nc(NC2CC2c2ccc(F)c(F)c2)c2nnn(C3CC(OCCO)C(O)C3O)c2n1 (stereo not drawn) (library stock concentration (final ~1000-fold dilution): 10 mM),NF-kB SEAP reporter activity,RAW-Dual [3]; agonist: LPS (TLR4) 0.1 ug/mL,1.04
same,NF-kB SEAP reporter activity,RAW-Dual [3]; [4],0.615
same,NF-kB SEAP reporter activity,RAW-Dual [3]; [5],0.51
same,NF-kB SEAP reporter activity,RAW-Dual [3]; [6],0.332
Cl.Cl.O=C(O)c1ccc(CN2CCC(CNC3CC3c3ccccc3)CC2)cc1 (stereo not drawn),NF-kB SEAP reporter activity,RAW-Dual [2]; [7],1.01
same,NF-kB SEAP reporter activity,RAW-Dual [2]; [8],1.05
Cl.Cl.O=C(O)c1ccc(CN2CCC(CNC3CC3c3ccccc3)CC2)cc1 (stereo not drawn) (library stock concentration (final ~1000-fold dilution): 10 mM),NF-kB SEAP reporter activity,RAW-Dual [1]; agonist: LPS (TLR4) 0.1 ug/mL,1.01
same,NF-kB SEAP reporter activity,RAW-Dual [1]; [4],1.22
same,NF-kB SEAP reporter activity,RAW-Dual [1]; [5],0.875
same,NF-kB SEAP reporter activity,RAW-Dual [1]; [6],0.786
COc1cc(Nc2nc3ccccc3nc2NS(=O)(=O)c2ccc(NC(=O)c3ccc(C)c(OC)c3)cc2)cc(OC)c1,NF-kB SEAP reporter activity,RAW-Dual [2]; [7],0.914
same,NF-kB SEAP reporter activity,RAW-Dual [2]; [8],0.963
COc1cnc(NS(=O)(=O)c2ccc(N)cc2)nc1 (library stock concentration (final ~1000-fold dilution): 10 mM),NF-kB SEAP reporter activity,RAW-Dual [1]; agonist: LPS (TLR4) 0.1 ug/mL,1.22
same,NF-kB SEAP reporter activity,RAW-Dual [1]; [4],0.999
same,NF-kB SEAP reporter activity,RAW-Dual [1]; [5],1.13
same,NF-kB SEAP reporter activity,RAW-Dual [1]; [6],1.19
